In PubChem BioAssay (EPA / NIEHS):
“And” between values parts separate entries of the source, which are not always exact repeats. Identical values can stand only once. Some compounds were tested as several samples or in several runs, with calls that do not always agree. The source made the active and inactive calls. How the source made its calls: active means hit-call score of the fitted dose curve at least 0.9, where 1 is the maximum; inactive means score below 0.9.

Columns and labels:
[1] = Tanguay_ZF_120hpf_DP24: Oregon State University Tanguay Lab 24 Hour Post-fertilization zebrafish Assay for Delayed Development (AID 2284390)
Outline: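 Scored at 24 hpf as a binary present/absent call of delayed development by brightfield, with dead embryos not assessed. Embryos (5D wild type, chorion removed with pronase at 4 hpf) dosed statically from 6 hpf at 28 C in 0.64% DMSO.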

[2] = Tanguay_ZF_120hpf_CRAN: Oregon State University Tanguay Lab 120 Hour Post-fertilization zebrafish Assay for Craniofacial Malformation (AID 2284397)
Outline: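 Scoring of craniofacial malformation as a binary endpoint was done at 120 hpf by brightfield microscopy and was not done in dead embryos. Exposure was static, starting at 6 hpf, in dechorionated wild-type embryos held singly at 28C with 0.64% DMSO final.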

[3] = Tanguay_ZF_120hpf_AXIS: Oregon State University Tanguay Lab 120 Hour Post-fertilization zebrafish Assay for Axial Malformation (AID 2284398)
Outline: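 Scoring was binary (present or absent) for body-axis defects, judged by brightfield imaging at 120 hpf in surviving larvae. Exposure was static at 28C from 6 hpf in chorion-free 5D wild-type embryos, with 0.64% DMSO vehicle.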

[4] = Tanguay_ZF_120hpf_MORT: Oregon State University Tanguay Lab 120 Hour Post-fertilization zebrafish Assay for Mortality (AID 2284399)
Method: (§1) Tanguay_ZF_120hpf is a whole embryo, multiplexed endpoint assay using zebrafish larvae exposed for 120 hours post fertilization on a 96-well plate.Tanguay_ZF_120hpf_MORT is one of one assay component(s) measured or calculated from the Tanguay_ZF_120hpf assay. It is designed to make measurements of zebrafish development as detected with brightfield microscopy of developing zebrafish embryos.Data from the assay component Tanguay_ZF_120hpf_MORT was analyzed into 1 assay endpoints. This assay endpoint, Tanguay_ZF_120hpf_MORT, was analyzed in the positive analysis fitting direction relative to DMSO as the negative control and baseline of activity. Using a type of viability reporter, gain-of-signal activity can be used to understand changes in developmentals as they relate to the whole embryo. To generalize the intended target to other relatable targets, this assay endpoint is annotated to the zebrafish development intended target family, where the subfamily is embryonic mortality.
(§2) Zebrafish husbandry: Tropical 5D wild-type adult zebrafish were housed in at an approximate density of 1000 per 100 gallon tank at the Sinnhuber Aquatic Research Laboratory, Oregon State University, Corvallis, OR. […] At 24 hpf, embryos were assessed for photomotor response using a custom photomotor response analysis tool (PRAT) and for developmental toxicity endpoints (MO24: mortality at 24 hpf, DP: developmental progression, SM: spontaneous movement, and NC: notochord distortion). At 120 hpf, locomotor activity was measured using Viewpoint Zebralab and assessed for 13 endpoints. Zebrafish acquisition and analysis program (ZAAP), a custom program designed to inventory, acquire, and manage zebrafish data, was used to collect developmental endpoints as either present or absent (i.e., binary responses were recorded). If mortality occurred for an embryo (at either 24 or 120 hpf), the non-mortality endpoints were not measured.

[5] = Tanguay_ZF_120hpf_EDEM: Oregon State University Tanguay Lab 120 Hour Post-fertilization zebrafish Assay for Edema Malformation (AID 2284400)
Method: Tanguay_ZF_120hpf is a whole embryo, multiplexed endpoint assay using zebrafish larvae exposed for 120 hours post fertilization on a 96-well plate.Tanguay_ZF_120hpf_EDEM is one of one assay component(s) measured or calculated from the Tanguay_ZF_120hpf assay. It is designed to make measurements of zebrafish development as detected with brightfield microscopy of developing zebrafish embryos.Data from the assay component Tanguay_ZF_120hpf_EDEM was analyzed into 1 assay endpoints. This assay endpoint, Tanguay_ZF_120hpf_EDEM, was analyzed in the positive analysis fitting direction relative to DMSO as the negative control and baseline of activity. […]
as §2, with “Zebrafish acquisition and analysis program (ZAAP), a custom program designed to inventory, acquire, and manage zebrafish data, was used to collect developmental endpoints as either present or absent (i.e., binary responses were recorded).” left out

[6] = Tanguay_ZF_120hpf_MUSC: Oregon State University Tanguay Lab 120 Hour Post-fertilization zebrafish Assay for Muscle Malformation (AID 2284401)
Outline: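 Scored as a binary brightfield endpoint at 120 hpf, fitted versus DMSO. Single dechorionated wild-type (Tropical 5D) zebrafish embryos per well, statically exposed at 28C from 6 hpf onward with final DMSO 0.64%.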

[7] = Tanguay_ZF_120hpf_BRN: Oregon State University Tanguay Lab 120 Hour Post-fertilization zebrafish Assay for Brain Region Malformation (AID 2284402)
Outline: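 Binary brightfield scoring of brain malformation at 120 hpf in 5D wild-type larvae, chorion removed with pronase at 4 hpf. Static exposure began at 6 hpf, 28C, sealed plates, DMSO 0.64% (vol/vol) as vehicle baseline.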

[8] = Tanguay_ZF_120hpf_TCHR: Oregon State University Tanguay Lab 120 Hour Post-fertilization zebrafish Assay for Touch Responsive (AID 2284403)
Method: as §1, with “plate.Tanguay_ZF_120hpf_TCHR” for “plate.Tanguay_ZF_120hpf_MORT”, “Tanguay_ZF_120hpf_TCHR” for “Tanguay_ZF_120hpf_MORT”, “Tanguay_ZF_120hpf_TCHR,” for “Tanguay_ZF_120hpf_MORT,”, “morphology” for “viability”, “functional response.” for “mortality.”
as §2

[9] = Tanguay_ZF_120hpf_ANY: Oregon State University Tanguay Lab 120 Hour Post-fertilization zebrafish Assay for Any Mortality and Malformation (AID 2284404)
Outline: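 Dechorionated Tropical 5D wild-type embryos, one per well from 6 hpf, static exposure in sealed, dark plates at 28C until 120 hpf, 0.64% DMSO final. Brightfield scoring of mortality and malformations as binary presence/absence, pooling 13 morphology endpoints.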

[10] = CCTE_Padilla_ZF_Score.Craniofacial: CCTE's 144 Hour Post-fertilization zebrafish Assay Score for Craniofacial Malformation, Padilla Lab (AID 2284405)
Outline: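 Craniofacial defects were scored at 6 dpf by two blinded observers using stereomicroscopy. Exposure of wild-type embryos began at 6–8 hpf in sealed wells of 10% Hanks' solution at 26C, with chemical removed by rinsing at 5 dpf.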

SMILES: O=C(O)C(F)(F)C(F)(F)C(F)(F)C(F)(F)C(F)(F)C(F)(F)C(F)(F)F
- outcome [1]: inactive
- outcome [2]: inactive
- outcome [3]: inactive
- outcome [4]: inactive
- outcome [5]: inactive
- outcome [6]: inactive
- outcome [7]: inactive
- outcome [8]: inactive
- outcome [9]: inactive
- outcome [10]: inactive

SMILES: O=S(=O)(O)C(F)(F)C(F)(F)C(F)(F)C(F)(F)C(F)(F)C(F)(F)C(F)(F)C(F)(F)F
- outcome [1]: inactive
- AC50 [2]: 32.7 µM (active) and 91 µM (active)
- AC50 [3]: 37.8 µM (active)
- outcome [3]: inactive
- AC50 [4]: 22.5 µM (active)
- outcome [4]: inactive
- AC50 [5]: 32.7 µM (active) and 35.6 µM (active)
- outcome [6]: inactive
- AC50 [7]: 46 µM (active)
- outcome [7]: inactive
- AC50 [8]: 51.8 µM (active)
- outcome [8]: inactive
- AC50 [9]: 32.7 µM (active) and 16.7 µM (active)
- AC50 [10]: 8.88 µM (active) and 9.43 µM (active)
